This passage reports inhibition results from PubChem BioAssay AID602244 (Sanford-Burnham Center for Chemical Genomics, 2012).

The campaign covered roughly 360,000 compounds. About 1,300 (0.36%) were called active. The sample holds actives, similar compounds and a random draw of the others, so the mix is not that of the screen. A number with no mark means an inactive call. No stated cut-off is given here; in the data, active means inhibition above about 34% (passing the limit was not always enough); inactive means the rest.

In the test the target is C-X-C chemokine receptor type 6 (Homo sapiens) (UniProt O00574). The experiment in a line: CXCR6 receptor inhibitors, primary screen, cell-based, beta-arrestin, luminescence, CHO-K1 PathHunter, 1536-well (AID 602244).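 Further: antagonist mode with CXCL16 agonist at 10 nM final; 0% = 10 nM CXCL16 with DMSO and 100% = unstimulated wells without agonist.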 The conditions noted are these: at 20 µM, active compounds read high.
C-X-C chemokine receptor type 6 (Homo sapiens), sequence (O00574 whole entry, looked up): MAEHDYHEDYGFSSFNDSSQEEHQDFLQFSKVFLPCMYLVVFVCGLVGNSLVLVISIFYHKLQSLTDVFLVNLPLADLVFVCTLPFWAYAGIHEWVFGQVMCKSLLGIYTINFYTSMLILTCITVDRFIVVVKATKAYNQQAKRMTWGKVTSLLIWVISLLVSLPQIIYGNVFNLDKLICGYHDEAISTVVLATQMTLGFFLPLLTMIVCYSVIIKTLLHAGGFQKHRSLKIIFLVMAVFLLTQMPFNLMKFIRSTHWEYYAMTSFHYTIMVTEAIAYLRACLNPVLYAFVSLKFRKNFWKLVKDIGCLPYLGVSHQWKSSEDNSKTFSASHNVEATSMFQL
`CCC(=O)Nc1c(S(=O)(=O)c2ccccc2)c2nc3ccccc3nc2n1Cc1ccccc1`: the inhibition is -4.6%. The figure for `Cc1ccc(OCCCCc2c(C)n[nH]c2C)cc1` is -0.7%. Turning to `Cc1ccc(C23CC4CC(CC(C(=O)NCC(=O)O)(C4)C2)C3)cc1`, the inhibition is 1.5%. To `CN(CCc1ccccc1)C(=O)c1cccc(NC(=O)Cc2ccc([N+](=O)[O-])cc2)c1` belongs -6.9%.

As for `CC(=NNC(=S)N1CCCCCC1)c1ccccn1`, the inhibition was 19.5%. The figure for `O=[N+]([O-])c1ccccc1N/N=C1\CCc2ccccc21` is 2.8%; for `CCOc1ccc(CN2CCC(n3nccc3NC(=O)C3CC3)CC2)cc1CO` it is 3.8%; for `Cc1ccc(-c2noc(CCC(=O)Nc3ccccc3N3CCN(C)CC3)n2)cc1` it is 6%. With `O=C(NCCc1ccccc1)c1ccc(NC2=NC3CS(=O)(=O)CC3S2)cc1` (stereo unspecified), the inhibition was 0%. The figure for `CC(=O)N1CCc2c(sc(NC(=O)CCS(=O)(=O)c3ccc(C)cc3)c2C(N)=O)C1` is 8.6%; for `CC(C)c1nc2sc3c(c2c(=O)n1N)CC(C)(C)OC3` it is 2.4%; for `CCCCc1nc2ccccc2c(NC(=O)CN2CCN(C)CC2)c1CCC` it is 2.4%. The figure for `CCc1nn(-c2cc(Oc3cccc4ccccc34)nc(-c3ccccc3)n2)c(N)c1C#N` is 0.4%; for `Cc1ccc(NC(=O)CN(C)C(=O)COC(=O)c2nccnc2N)cc1` it is -1.8%. The figure for `CN(O)C(=S)c1ccccc1` is 73.3% (active); for `COc1cccc(CN(C)CC2CCCN(CCc3ccc(Cl)cc3)C2)c1OC` (stereo unspecified) it is 3.7%; for `O=C(Cn1ncc2c3ccccc3n(Cc3ccccc3)c2c1=O)NCCCN1CCOCC1` it is 8.7%.

On to `O=C(NN1CCOCC1)c1cccc(F)c1`, for which the inhibition was 0.7%. Turning to `CN(CCCC(=O)Nc1nccs1)S(=O)(=O)c1ccc(Cl)cc1`, the inhibition was 0.8%. The figure for `S=c1[nH]ccn1-c1ccc(Cl)cc1` is -3.9%. Turning to `O=C(/C=C/Sc1ncn[nH]1)c1ccc(Cl)cc1`, the inhibition is 17.1%. To `Cn1cccc1C(=O)NC(=O)COC(=O)Cc1coc2ccc3ccccc3c12` belongs -1.2%; to `COc1ccc(CN2CCNC(=O)C2CC(=O)NCc2cn[nH]c2-c2ccccc2)c(F)c1` (stereo unspecified), -0.4%; to `Cc1cccc(-n2c(O)c(C=Nc3ccccc3N)c(=O)[nH]c2=O)c1`, 108% (active). `O=C(NCc1ccccc1)C1c2ccccc2OCC(=O)N1CCCN1CCOCC1` (stereo unspecified): the inhibition was 3.7%. The figure for `CCCCCCCCCCOC(=O)C[N+](C)(C)CC1CCCCC1O` (stereo unspecified) is 57.1% (active). The figure for `Nc1nnc(C2CCCC2)s1` is -3.7%; for `O=C(OCC(=O)N1CCc2ccccc21)C1CCCN1S(=O)(=O)c1ccc(Cl)cc1` (stereo unspecified) it is -11.4%; for `CC(NC(=S)NNS(=O)(=O)c1ccc(C(C)(C)C)cc1)c1ccccc1` (stereo unspecified) it is -0.6%.

With `COc1cccc(CC(=NO)c2cccc(OC)c2)c1`, the inhibition is 7.2%. Turning to `Cc1ccc(/C=N/NC(=O)C2=NNC(c3ccccc3)(c3ccccc3)C2)c(O)c1`, the inhibition was 49.2% (active). The figure for `Cc1oc2cc([N+](=O)[O-])c(O)c([N+](=O)[O-])c2c1C(=O)c1ccc(Br)cc1` is 25.7%; for `O=C(Nc1ccc(S(=O)(=O)N2CCOCC2)cc1)C1CCN(S(=O)(=O)c2ccc(Cl)cc2)CC1` it is 0.6%; for `COc1ccc(NC(=O)c2oc3ccc(S(=O)(=O)N4CCOCC4)cc3c2C)cc1` it is -0.9%.

Turning to `O=C(C1CC(=O)N(C2CCCCC2)C1)N1CCN(c2ccccc2)CC1` (stereo unspecified), the inhibition is 37% (active). The figure for `CCO[C@H]1OC(C(=O)N2CCN(Cc3ccccc3)CC2)=C[C@@H](c2cn(C(C)=O)c3ccccc23)[C@@H]1CCCO` is -0.6%; for `Cc1ccc(S(=O)(=O)N2CCOCC2)cc1NC(=O)c1ccncc1` it is -5.9%.

Regarding `O=C(NC1=CC(=O)c2ccccc2C1=O)c1ccccc1`, the inhibition was 71.6% (active). The figure for `Cc1noc(C)c1CSCC(=O)N(CCC(C)C)c1c(N)n(Cc2ccccc2)c(=O)[nH]c1=O` is 2.5%. With `O=[N+]([O-])/C=C/c1ccc2c(ccn2Cc2ccccc2)c1`, the inhibition is 73.1% (active). For `Cc1cc(C)nc(S/C=C/C(=O)c2ccccc2)n1`, the inhibition was 46.1% (active).

Regarding `O=C(NCCc1ccccc1)C1CCC(Cn2c(=O)c3ccccc3n(Cc3cccnc3)c2=O)CC1` (stereo unspecified), the inhibition was -5.3%. In the case of `Cc1ccc(-c2nn(-c3ccc(F)cc3)cc2C(=O)NCC(c2cccs2)N2CCOCC2)cc1` (stereo unspecified), the inhibition is 15.5%.

As to `COC(=O)/C=C\C(=O)Nc1cccc([N+](=O)[O-])c1`, the inhibition is 74.8% (active).

For the compound `CC(C)c1c(O)nc(SCCOc2ccc(Cl)cc2)[nH]c1=O`, the inhibition was 7.1%.

Turning to `CC(=O)N1Cc2ccccc2CC1C(=O)O` (stereo unspecified), the inhibition is 8%. Turning to `CC1Cn2c(nnc2-c2cccs2)S1` (stereo unspecified), the inhibition was -1.1%. To `COc1ccc2c(c1)c(=Cc1ccc(N(C)C)cc1)c1cc(-c3ccccc3)[n+](C)n12` belongs 39.6% (active). To `CC(C)N=C1CCCC1C(=S)SSC(=S)C1CCCC1=NC(C)C` (stereo unspecified) belongs 78.9% (active); to `CSCCC(NC(=O)COc1ccccc1)C(=O)OCCOc1ccc(Br)cc1` (stereo unspecified), 2.8%. As for `O=C(CNC(=O)c1cccnc1)N/N=C/c1cc(Br)c(O)c(Br)c1`, the inhibition was 1.1%. As for `CCCCCOC(=O)c1ccc(N2C(=O)C3C4C=CC(C4)C3C2=O)cc1` (stereo unspecified), the inhibition was 4.9%. In the case of `CC(=O)c1cc(NC(=O)c2ccccc2)c(=O)oc1/C=C/N(C)C`, the inhibition is 9.9%.

Take `O=C1Nc2ccc(Br)cc2/C1=N/N=C/C1=C(N2CCOCC2)C(=C\c2ccccc2)/CC1`: the inhibition is 41.2% (active). In the case of `COc1cccc(NCCC(=O)c2cccc([N+](=O)[O-])c2)c1`, the inhibition is 2.4%. To `COc1ccc(C2/C=C\CN(S(=O)(=O)c3cccs3)CC(=O)N2Cc2ccc(F)cc2)cc1` (stereo unspecified) belongs 10.5%; to `CCCC1CCC(=NNC(=S)NCCc2ccccc2)CC1` (stereo unspecified), 40% (active). To `O=C1NCC(c2ccccc2)(c2ccccc2)C(=O)N1` belongs 3.6%; to `COc1ccc(CCNC(=O)CSc2nc(-c3ccc(OC)c(OC)c3)ccc2C#N)cc1`, 7.6%. On to `COc1cccc(CNC(=O)C2CCN(S(=O)(=O)c3cccc4cccnc34)CC2)c1`, for which the inhibition was -1.1%. With `O=C(C1CC(=O)N(C2CCCC2)C1)N1CCN(c2cccc(C(F)(F)F)c2)CC1` (stereo unspecified), the inhibition is -1.4%.

In the case of `O=C(COc1nsnc1N1CCOCC1)Nc1ccccc1Cl`, the inhibition was -3.6%.

Regarding `CC(C)N1C(=O)C2C(C(=O)NC3CCCCC3)C3C=CC2(O3)C1C(=O)NC1CCCC1` (stereo unspecified), the inhibition was -4.9%. On to `COCCC(=O)N1CCC(Oc2ccc(C(=O)NCc3ccon3)cc2)CC1`, for which the inhibition was 6.3%.

Consider `O=C(O)c1ccc(NN=CC2=C(N3CCOCC3)/C(=C/c3ccccc3)CC2)cc1`, for which the inhibition was -2.9%. In the case of `CN(C)S(=O)(=O)c1ccc(Cl)c(NC(=O)COC(=O)CC(NC(N)=O)c2ccc(Cl)cc2)c1` (stereo unspecified), the inhibition is -0.2%. Regarding `CCCCn1c(N)c(N(CC(C)C)C(=O)c2cccc(S(=O)(=O)N3CCN(C(C)=O)CC3)c2)c(=O)[nH]c1=O`, the inhibition was 1.2%. In the case of `CC(=O)Nc1ccc(S(=O)(=O)NCC2CCC(C(=O)NCCc3ccccc3)CC2)cc1` (stereo unspecified), the inhibition is 6.1%. To `CCN(CC)P(=O)(/C(Cl)=C\Nc1c(C)n(C)n(-c2ccccc2)c1=O)N(CC)CC` belongs 9.1%. Take `COc1ccc(C(C)(NC(C)=O)c2nc(-c3ccc(S(C)(=O)=O)cc3)cs2)cc1` (stereo unspecified): the inhibition was 1.5%. The figure for `CC1CCC(NS(=O)(=O)c2ccc3c(c2)CC(=O)N3)CC1` (stereo unspecified) is -9.8%.

`O=C1/C(=C\c2ccc([N+](=O)[O-])cc2)CS(=O)(=O)C/C1=C/c1ccc([N+](=O)[O-])cc1`: the inhibition is 96.9% (active).

`CCN(CC)Cc1csc2ccc(Br)cc12`: the inhibition was 5.6%. Regarding `Cc1cccc(CS(=O)(=O)c2ncc(Cl)c(C(=O)Nc3ccc(F)cc3)n2)c1`, the inhibition is 57% (active). The figure for `COC(=O)CN1C(=O)[C@H]2[C@@H](/C=C/c3ccccc3)N3C(=O)CN(Cc4ccccc4)C(=O)[C@@]3(Cc3ccccc3)[C@H]2C1=O` is -9.8%; for `CC(=O)N/C(=C\c1ccc(F)cc1)C(=O)NC(Cc1ccccc1)C(=O)O` (stereo unspecified) it is 1.6%. The figure for `CCC(=O)OCCNc1nc(-c2ccccc2)nc2ccccc12` is 40.8% (active); for `Cc1ccc(NC(=O)CCC(=O)c2ccc(Br)cc2)cc1` it is -2.1%; for `CC(C)(C)S(=O)(=O)c1ccccc1-c1noc(-c2ccccc2)c1C(N)=O` it is -0.6%.

As for `COC(=O)C1=C(C(=O)OC)[C@@H]2N(C)c3ccccc3[C@@]23C[C@@H](C(=O)OC)N(C(C)=O)C3=N1`, the inhibition was 0.7%.

In the case of `Cc1c(C(=O)NCCN(C)C)oc2ccc(S(=O)(=O)N3CCCC3)cc12`, the inhibition is 65.9% (active).

With `CC(C)(C)C1CCC(=NNC(=O)c2ccc(Br)o2)CC1` (stereo unspecified), the inhibition was -5%. As to `CCOC(=O)N1CCC(Nc2c(NCCCN3CCN(CC)CC3)c(=O)c2=O)CC1`, the inhibition is 8.9%. In the case of `CCOC(=O)C(=Cc1ccccc1)C(=O)c1ccccc1`, the inhibition is 24%. In the case of `Cc1ccc(CCCOC(=O)C[N+]2(C)CCCCC2)cc1`, the inhibition was -4.5%. As for `CC1CCC(C(C)C)C(=O)/C1=C\c1ccc(NC(=O)CCC(=O)O)cc1` (stereo unspecified), the inhibition is 1%. The figure for `CC(C)CCNC(=O)c1cccnc1Sc1ccccc1` is -0.4%. For the compound `CCCCc1ccc(S(=O)(=O)NC(=O)C2(C)CCN2C(=O)c2ccccc2)cc1` (stereo unspecified), the inhibition is 7.2%. To `O=C(Nc1ccccc1Cl)/C(Cl)=C(\Cl)S(=O)c1ccccc1` (stereo unspecified) belongs 93.1% (active); to `COCCNc1nc(-c2ccccc2)nc2c1oc1ccccc12`, -2.7%; to `CC1CCN(CCCNC(=O)CN2C(=O)CSc3ccc(S(=O)(=O)N4CCCCC4)cc32)CC1`, 2%.
